Screening data from PubChem BioAssay.
Hits are enriched below; roughly 2.7% of the tested compounds scored in any of these assays.
GLP1R inv ag: qHTS of GLP-1 Receptor Inverse Agonists (Inhibition Mode); Glucagon-like peptide 1 receptor (Homo sapiens), P43220; HEK293 GLP-1R CRE-luciferase, luminescence, 24 h; GLP-1R form is constitutively active; Potency, µM (top dose mostly 38.3 µM), most hits filed as inhibitors; actives 1.6% (n = 410,000); also: nearly all actives have a fitted effect of over 55% in size
Target sequence (P43220 whole entry, looked up): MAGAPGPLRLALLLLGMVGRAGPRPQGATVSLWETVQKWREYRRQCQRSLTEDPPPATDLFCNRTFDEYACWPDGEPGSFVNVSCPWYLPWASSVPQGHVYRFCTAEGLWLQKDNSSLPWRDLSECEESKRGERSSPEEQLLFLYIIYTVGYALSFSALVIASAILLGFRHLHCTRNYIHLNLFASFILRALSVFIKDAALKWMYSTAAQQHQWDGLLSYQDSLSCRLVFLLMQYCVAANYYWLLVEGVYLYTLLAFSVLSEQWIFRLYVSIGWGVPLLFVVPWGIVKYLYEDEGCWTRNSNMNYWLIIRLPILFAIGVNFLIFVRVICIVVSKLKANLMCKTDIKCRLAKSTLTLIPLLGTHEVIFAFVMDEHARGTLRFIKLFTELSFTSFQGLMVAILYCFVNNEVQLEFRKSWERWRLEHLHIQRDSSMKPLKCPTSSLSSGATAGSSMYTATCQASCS
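Cells are plated, allowed 12 hours at 37 deg C, then treated with compounds for 24 hr before luciferase detection reagent is added and luminescence is read after 12 min at room temperature. The HEK293 line carries constitutively active GLP-1R with a cAMP-responsive reporter.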
TrxR1 inh: qHTS Assay for Inhibitors of Mammalian Selenoprotein Thioredoxin Reductase 1 (TrxR1): qHTS | AID 588453, 2011 | actives 1% (n = 390,000) | Potency, µM (top dose mostly 114 µM), usual class: inhibitors | Thioredoxin reductase 1, cytoplasmic (Rattus norvegicus), O89049 | recombinant rTrxR1, NADPH fluorescence consumption, selenite substrate; also: nearly all actives have a fitted effect of over 65% in size
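Rat TrxR1 (90 nM in the dispensed reagent) was pre-reduced with 400 uM NADPH for 5 min at room temperature, then incubated with compound for 15 min. After 400 uM selenite was added, NADPH fluorescence (Ex 340/Em 450 nm) was followed for 8 min.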
GLP1R cytotox: qHTS of GLP-1 Receptor Inverse Agonists: Cytotox Screen; Potency, µM (highest dose often 38.3 µM), actives largely listed as inhibitors; actives 0.13% (n = 410,000); HEK293 cAMP-luciferase reporter cells, luminescence, 24 h; AID 624418, 2012;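 also: loss of luciferase light is scored as toxicity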
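1536-well qHTS counterscreen of the MLSMR; 200 cells/uL, 12 h pre-incubation, 23 nL cpd, 24 h at 37 deg C 5% CO2, luciferase detection reagent, 12 min RT, luminescence. Inhibition = undesired.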
GLP1R ag: qHTS of GLP-1 Receptor Agonists; Glucagon-like peptide 1 receptor (Homo sapiens), P43220; HEK293 GLP-1R CRE-luciferase, luminescence, 4-6 h; cells express a hypersensitive GLP-1R form; Potency, µM (highest dose often 45.6 µM), usual class: activators; actives 0.007% (n = 380,000)
TrxR1 substrate: qHTS Assay for Substrates of Mammalian Selenoprotein Thioredoxin Reductase 1 (TrxR1): qHTS; purified TrxR1 substrate turnover, NADPH consumption readout; Thioredoxin reductase 1, cytoplasmic (Rattus norvegicus), O89049; actives 0.01% (n = 390,000); Potency, µM (doses to about 114 µM); also: nearly all actives have a fitted effect of over 50% in size
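Rat TrxR1, dispensed at 90 nM, was prereduced with 400 uM NADPH (final) for 5 min at ~22 deg C, then incubated with compound 15 min before 400 uM selenite. A first-read NADPH fluorescence drop versus no-compound background flagged substrates.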
mIDH1 inhibitor: qHTS for Inhibitors of mutant isocitrate dehydrogenase 1 (IDH1): qHTS. actives 0.093% (n = 390,000). Potency, µM (doses to about 76.6 µM), actives largely listed as inhibitors. Isocitrate dehydrogenase [NADP] cytoplasmic (Homo sapiens), O75874. IDH1-R132H enzyme, NADPH consumption, diaphorase/resazurin fluorescence; also: nearly all actives have a fitted effect of over 65% in size
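IDH1-R132H (0.5 ug/mL dispensed) in pH 7.5 Tris buffer was preincubated 30 min with compound, then given a substrate mix of 0.016 mM NADPH and 2 mM alpha-KG for 80 min at room temperature; remaining NADPH was read by diaphorase/resazurin fluorescence.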
Of the large screens only hits and unclear results are named; the others gave an inactive call. Calls follow the shape of the dose curve; as a rule, active = well fitted curve in the direction sought with a large enough effect; inconclusive = small, poorly fitted or top-dose-only effect, or another doubt; inactive = no such curve, though single readings can be large; an effect the other way counts as inactive or inconclusive.

COC(=O)C1=C(C)NC(=S)NC1c1ccc(-c2cc(Cl)ccc2Cl)o1 (stereo unspecified)	TrxR1 inh 31.6µM, GLP1R cytotox inconclusive
CN1CCN(C(=O)c2ccc(CSc3ccc(Cl)cc3)cc2)CC1	GLP1R inv ag 5.62µM
C=CCn1c(COc2ccc(Cl)cc2)nnc1SCC(=O)N/N=C/c1cccc(O)c1	GLP1R inv ag inconclusive
Cn1c(=O)cc(SCC(=O)N2CCCC2)c2ccccc21	none
CN(CCOc1ccc(Br)cc1)CC(O)COc1ccc(C#N)cc1 (stereo unspecified)	GLP1R inv ag 4.5µM
O=C(O)c1ccccc1SC1CC(=O)N(c2cccc3ccccc23)C1=O (stereo unspecified)	TrxR1 inh 20µM
O=C(O)c1ccc(Nc2nc3ccccc3c3nncn23)cc1	none (no result: GLP1R ag)
COc1cc(CN2CCN(S(=O)(=O)c3ccccc3)CC2)cc(OC)c1O	TrxR1 inh 20µM (no result: GLP1R ag)
O=C(Nc1ccc(Cl)cc1)N1CCN(c2ccccc2)CC1	GLP1R inv ag inconclusive
COc1ccc(-n2cc(C(=O)N(C)c3cc(C)ccc3OC)c3ccccc3c2=O)cc1	GLP1R inv ag inconclusive (no result: GLP1R ag)
COc1cccc(C(=O)NC(=S)Nc2ccc(N(C)C)cc2)c1	GLP1R inv ag inconclusive, TrxR1 inh 20µM, GLP1R cytotox inconclusive
FC(F)(F)c1cccc(-n2cc(-c3ccccc3)c3c(N4CCCCC4)ncnc32)c1	none (no result: GLP1R ag)
CN(C)CCCN(C(=O)c1ccc2c(c1)CCCC2)c1nc2cc3c(cc2s1)OCO3	GLP1R inv ag 2µM, GLP1R cytotox inconclusive
COc1ccccc1C(=O)Nc1ccc(-c2cc(C(F)(F)F)nn2-c2ccccc2)cc1	GLP1R inv ag 5.62µM, GLP1R cytotox inconclusive (no result: GLP1R ag)
CC1(C)OC(=O)C2(Cc3ccc(Br)cc3N3CCCCC32)C(=O)O1 (stereo unspecified)	TrxR1 inh inconclusive (no result: GLP1R inv ag, GLP1R cytotox, GLP1R ag, mIDH1 inhibitor)
CSc1ccc(C2c3[nH]c4ccccc4c3CCN2C(=O)CCC2CCCC2)cc1 (stereo unspecified)	GLP1R inv ag 2.2µM (no result: GLP1R ag)
COc1ccc2nc(C)cc(Nc3ccccc3O)c2c1	GLP1R inv ag inconclusive, GLP1R cytotox inconclusive
O=[N+]([O-])c1cc(S(=O)(=O)C(F)(F)F)ccc1Sc1nc2ccccc2[nH]1	TrxR1 inh 8.91µM, GLP1R cytotox inconclusive
Cc1cccc(C)c1NC(=O)Cn1nnc(C(=O)Nc2c(C)cccc2C)c1N	none
O=C(CC(c1cccs1)N1Cc2ccccc2C1=O)Nc1ccccc1F (stereo unspecified)	none
CCOC(=O)CC(=O)CSc1nc2cc(C)ccc2cc1C	GLP1R inv ag 10µM
O=C(CN1c2ccccc2Sc2ccccc21)N/N=C/c1ccc([N+](=O)[O-])cc1	GLP1R inv ag 12.6µM
Cc1ccc(S(=O)(=O)C(CNC(=O)C(=O)NCCc2ccc(F)cc2)c2cccs2)cc1 (stereo unspecified)	none (no result: GLP1R ag)
CC1(C)Cc2c(C#N)c(N)sc(=S)c2CS1	TrxR1 inh 14.1µM
O=C(O)c1ccc(S(=O)(=O)/N=C2\C=C(Nc3ccccc3F)C(=O)c3ccccc32)cc1	GLP1R inv ag inconclusive, GLP1R cytotox inconclusive, TrxR1 substrate inconclusive
CCN(CC)S(=O)(=O)c1ccc2oc(C(=O)N(C)Cc3ccccc3)c(C)c2c1	none (no result: GLP1R ag)
CN1CCc2c(sc(NC(=O)c3ccc(S(=O)(=O)N4CCCC4)cc3)c2C(N)=O)C1	none
COc1ccc(-c2noc(CCC(=O)NCc3ccc(OC)cc3OC)n2)cc1	none
O=[N+]([O-])c1ccc2nc(NS(=O)(=O)c3ccccc3[N+](=O)[O-])sc2c1	none
Cc1ccc(Cn2c(C3CCCN3c3nc(C)cs3)nc3cc(C(F)(F)F)ccc32)cc1 (stereo unspecified)	GLP1R inv ag 10µM
Cc1nn2c(C)c(C(=O)NCc3ccc(OC(C)C)cc3)cnc2c1-c1ccc(F)cc1	none (no result: GLP1R ag)
O=C(CC(=O)Nc1ccccc1F)Nc1ccccc1F	TrxR1 inh 89µM
COc1cc(/C=C2\C(=O)ON=C2c2ccccc2)cc(Cl)c1O	TrxR1 inh 16µM
CCCC1CC(C)(c2csc(Nc3ccc(OCC)cc3)n2)OC1=O (stereo unspecified)	GLP1R inv ag 11.2µM
Cc1ccc(NC(=O)C(c2ccc(Cl)cc2Cl)N2CCCC2)cc1 (stereo unspecified)	GLP1R inv ag 10µM
CCN(CC)CCC(c1ccc(N(C)C)cc1)c1c(OC)cc(OC)c2c(C)cc(=O)oc12 (stereo unspecified)	none (no result: GLP1R inv ag, GLP1R cytotox, GLP1R ag, mIDH1 inhibitor)
Cc1ccc(C)c(OCCC(=O)Nc2cc(S(=O)(=O)N3CCCCC3)ccc2C)c1	GLP1R inv ag 11µM
C/C(CCc1oc2ccc(Cl)cc2c1-c1ccc(C)o1)=N\O	GLP1R inv ag inconclusive, TrxR1 inh 10µM
Cc1ccc(C)c(C(=O)c2ccccc2NC(=O)c2ccccn2)c1	GLP1R inv ag inconclusive, GLP1R ag inconclusive
Cc1ccc2c(Sc3ccc(Cl)cc3)c(C(=O)N3CCC(C)CC3)[nH]c2c1	GLP1R inv ag 10µM (no result: GLP1R ag)
O=[N+]([O-])c1ccc(/C=N/NS(=O)(=O)c2ccc(Cl)cc2)o1	TrxR1 inh 14µM
CC(C)c1ccc(NC(=O)C(c2ccc3c(c2)OCO3)N2CCCCC2)cc1 (stereo unspecified)	GLP1R inv ag 4µM
N[C@@H](CSCCCO)C(=O)O	none (no result: GLP1R inv ag, TrxR1 inh, GLP1R cytotox, TrxR1 substrate, mIDH1 inhibitor)
CSc1ccc(CCNC(=O)c2ccc3c(c2)nc2n3CCC(C)C2)cc1 (stereo unspecified)	none (no result: GLP1R ag)
CN1CC(c2ccccc2)C2(SC(=S)N(Cc3ccco3)C2=O)C12C(=O)Nc1ccccc12 (stereo unspecified)	GLP1R inv ag inconclusive, GLP1R cytotox inconclusive
O=C1C=C(NC2=CC3OC(c4ccccc4)OCC3OC2=O)CCC1 (stereo unspecified)	TrxR1 inh 8.91µM
Cc1ccc(-c2nnc(SCC(=O)NCc3ccccc3)o2)cc1	GLP1R inv ag inconclusive (no result: GLP1R ag)
COc1ccc(/C=N/NC(=O)c2ccc3ccccc3c2)cc1OS(=O)(=O)c1ccc(NC(C)=O)cc1	GLP1R cytotox 2.2µM
Cc1ccc(N=C2NC(=O)/C(=C/C=C/c3ccco3)S2)cc1	TrxR1 inh 45µM
CNc1ccccc(C(=O)/C=C/c2ccccc2OC)c1=O	GLP1R inv ag inconclusive, TrxR1 inh 8.9µM
